DT40 TDP1 CPT: growth inhibition of DT40 Tdp1-/-;hTDP1 cells with camptothecin (screen for TDP1 inhibitors) | chicken DT40 Tdp1-/-;hTDP1 cells + 20 nM CPT, ATP luminescence, 48 h | Potency, µM (series often up to 46.2 µM), for the others: at the top dose activity change, negative = growth inhibition, hits mostly inhibitors | 12% of 420,000 active | AID 686979; also: potency is read from the fitted curve at half-maximal effect; nearly all actives have a fitted effect of over 55% in size
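Cell growth measured by CellTiter-Glo luminescence after a minimum 48 h, 37 C compound exposure with 20 nM CPT in Tdp1-knockout DT40 cells stably expressing hTDP1, seeded 400/well; qHTS titration format.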
TDP1 inh: blocks human tyrosyl-DNA phosphodiesterase 1; Q9NUW8; recombinant TDP1, AlphaScreen DNA substrate cleavage; Potency, µM (series often up to 130 µM), inactives show at the top dose activity change, negative = inhibition, actives largely listed as inhibitors; 0.28% of 350,000 active; also: potency is read from the fitted curve at half-maximal effect; nearly all actives have a fitted effect of over 40% in size
Target sequence (Q9NUW8 whole entry, looked up): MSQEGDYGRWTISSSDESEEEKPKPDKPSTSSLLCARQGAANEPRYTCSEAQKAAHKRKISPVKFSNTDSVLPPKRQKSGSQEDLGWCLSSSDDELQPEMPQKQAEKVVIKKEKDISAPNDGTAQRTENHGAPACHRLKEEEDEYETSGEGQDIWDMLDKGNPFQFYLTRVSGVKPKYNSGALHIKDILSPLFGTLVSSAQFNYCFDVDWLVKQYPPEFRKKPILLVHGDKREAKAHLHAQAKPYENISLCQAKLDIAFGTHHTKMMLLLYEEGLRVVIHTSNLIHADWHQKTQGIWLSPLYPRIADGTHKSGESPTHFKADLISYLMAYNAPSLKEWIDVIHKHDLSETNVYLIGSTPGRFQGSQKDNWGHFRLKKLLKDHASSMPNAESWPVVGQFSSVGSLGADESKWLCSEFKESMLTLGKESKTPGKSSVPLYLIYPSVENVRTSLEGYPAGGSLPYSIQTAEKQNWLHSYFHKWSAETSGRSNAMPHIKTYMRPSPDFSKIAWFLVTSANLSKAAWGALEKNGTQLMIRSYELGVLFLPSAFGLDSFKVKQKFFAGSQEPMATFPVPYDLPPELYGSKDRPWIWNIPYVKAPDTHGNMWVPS
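Signal: AlphaScreen proximity between streptavidin donor and anti-FITC acceptor beads on intact substrate. Reaction: Tdp1 1 nM, substrate 15 nM final, 5 min RT after 15 min compound preincubation.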
IL1B secr inh: blocks inflammasome-driven IL-1 beta release | THP-1 LPS/ATP IL-1B secretion, AlphaLISA, 16 h; active compounds read low | activity change, % at 57.5 µM | 4.7% of 360,000 active | AID 743279; in the data active = activity change below about -50%; inconclusive = mostly about -30% to -49%
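Secreted IL-1B measured by AlphaLISA bead assay after 16 h compound exposure of THP-1 cells; compounds (final up to 57.5 uM) added 1 h before LPS (250 ng/mL) and ATP (1.25 mM) stimulation; lower signal means less secretion.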
CtBP-E1A blk: inhibitors of CtBP/E1A interaction. AlphaScreen GST-E1A/His-CtBP binding, 1536-well; active compounds read low. activity change, % (no concentration beside the values). 0.49% of 340,000 active; in the data active = activity change below about -65%; inconclusive = mostly about -30% to -63%
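Protein mix (5X: 125 nM each GST-E1A, His-CtBP) was incubated with pinned compound 2 h at 37 deg C in dark, in 50 mM Tris pH 8.0 buffer with 300 mM NaCl. Glutathione donor and nickel acceptor beads followed; AlphaScreen signal read after 1 h.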
Six1-Eya2 inh: blocks human Six1 binding to Eya2 | AlphaScreen GST-Six1/His-Eya2 binding, biochemical; active compounds read low | activity change, % (test concentration not listed) | 0.56% of 360,000 active | AID 651725; in the data active = activity change below about -65%; inconclusive = mostly about -30% to -63%
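AlphaScreen luminescence read after one hour at 37 °C in darkness. Pin-transferred compounds met GST-Six1 and His-Eya2 protein (5X stock 250 nM/500 nM) plus glutathione donor and Ni-chelate acceptor beads (5X, 50 ug/mL).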
DT40 TDP1 no CPT: qHTS for Inhibitors of human tyrosyl-DNA phosphodiesterase 1 (TDP1): qHTS in cells in absence of CPT | DT40 Tdp1-/- hTDP1 cells, no CPT, ATP luminescence, 48 h | Potency, µM (highest dose often 46.2 µM), for inactives: at the top dose activity change, negative = growth inhibition, usual class: inhibitors | 15% of 420,000 active; also: potency is read from the fitted curve at half-maximal effect; nearly all actives have a fitted effect of over 55% in size
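Growth of hTDP1-complemented DT40 Tdp1-knockout cells is measured by ATP luminescence after at least 48 hr compound exposure at 37 °C, with DMSO substituting for the 20 nM CPT used in the parallel screen.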
Numbers without * were called inactive; ? = inconclusive; . = not tested or not shown; [ ] = dose if it differs, or a comment. In the library only some 18% were active in any assay of this set; here they are far more common. Unless noted, calls follow the shape of the dose curve; as a rule, active = well fitted curve in the direction sought with a large enough effect; inconclusive = small, poorly fitted or top-dose-only effect, or another doubt; inactive = no such curve, though single readings can be large; an effect the other way counts as inactive or inconclusive. % is scaled to controls: 0 for no effect and ±100 for the full control effect.

SMILES | DT40 TDP1 CPT | TDP1 inh | IL1B secr inh | CtBP-E1A blk | Six1-Eya2 inh | DT40 TDP1 no CPT
Cc1ccc(C(=O)/C=C/c2ccco2)c(O)c1 | ? | 8% | -19 | 1 | 0 | -29%
Cc1cc(C)cc(C(=O)NC(=S)Nc2ccc(Cc3ccncc3)cc2)c1 | ? | 5% | ? | 13 | -8 | 29µM*
COc1ccc(-n2cc3ccc([N+](=O)[O-])cc3n2)cc1 | ? | . | -5 | -1 | -12 | 29µM*
Cc1ccc(NC(=O)CSc2ccccc2)cc1S(=O)(=O)N1CCOCC1 | ? | 1% | -1 | -1 | -4 | ?
CC(=O)N1CCc2cc(S(=O)(=O)N3c4ccccc4CC3C)ccc21 (stereo unspecified) | 12µM* | 0% | 0 | 4 | 3 | 13µM*
COc1cccc(C(=O)NCC(c2ccc3c(c2)OCO3)N2CCN(c3ccc(F)cc3)CC2)c1 (stereo unspecified) | 15µM* | . | -24 | -5 | ? | 10µM*
Cc1cc(C)n(CCN(C)c2nc3nonc3nc2N2CCCCC2)n1 | 1% | 6% | 2 | 1 | -4 | -6%
COc1cc(CN2CCCC(N3CCN(c4ccccc4C)CC3)C2)ccc1O (stereo unspecified) | 13µM* | . | -6 | -4 | -12 | ?
CCCCC(=O)NNC(=S)NC(=O)c1ccc(C)cc1 | -104% | 6% | 61 | -3 | -4 | ?
Cc1ccc(S(=O)(=O)N2CCOCC2)cc1NC(=O)CNCc1ccccc1Cl | ? | 1% | -18 | 1 | 12 | ?
COc1cc(/C=N/N=C2/NC(=O)C(c3ccccc3)S2)ccc1O (stereo unspecified) | 4% | 0% | -12 | -19 | -12 | 0%
Cc1csc(NC(=O)C2C3C=CC(O3)C2C(=O)O)n1 (stereo unspecified) | 0% | -1% | 9 | -1 | 1 | -2%
CN(C(=O)Cn1nnc(-c2ccc(S(C)(=O)=O)cc2)n1)c1ccccc1 | 1% | -1% | . | . | . | -11%
Cc1cccc(C)c1OCC(=O)Nc1ccc(NC(=O)c2ccco2)cc1 | 26µM* | 1% | -17 | 5 | 3 | 21µM*
CCCCCCCCCCCCCCCC[N+](C)(C)CCN(Cc1ccc(OC)cc1)c1ncccn1 | 4µM* | 13%[21 µM] | 32 | -10 | -20 | 2.5µM*
Cn1ccc2c(OCC(=O)Nc3ccc(OC(F)(F)F)cc3)cccc2c1=O | 12µM* | 3% | . | . | . | 7.3µM*
O=C1CN(C(=O)COC(=O)c2ccccc2NCc2ccco2)c2ccccc2N1 | -21% | 7% | 0 | -2 | -1 | -3%
CN1CCN(c2ccc(NC(=O)c3cccc(S(=O)(=O)N4CCCC4)c3)cc2)CC1 | -25% | 0% | 11 | -8 | -4 | -22%
CC1CCCN(S(=O)(=O)c2cccc(C(=O)NCc3ccco3)c2)C1 (stereo unspecified) | -3% | 0% | -12 | -10 | 1 | ?
CCc1ccccc1NC(=O)CC(c1ccc(OC)cc1)n1cccc1 (stereo unspecified) | ? | 3% | 0 | 4 | -5 | ?
Oc1cccc(Nc2nc(-c3ccccc3)nc3ccccc23)c1 | ? | . | -91* | -11 | -10 | ?
CNC(=O)C1(C)CCN1C(=O)Cc1ccc(C(C)C)cc1 (stereo unspecified) | -1% | . | 17 | 6 | 0 | -18%
CCOc1ccc(OCC)c(NC(=O)CN2CCN(c3cccc(C)c3)C(C)C2)c1 (stereo unspecified) | 15µM* | 4% | -25 | -5 | -11 | 15µM*
O=C(O)c1ccccc1C(=O)NCC(O)COCC1CC=CCC1 (stereo unspecified) | -1% | 2% | 12 | 19 | 2 | -30%
O=C(CC1C(=O)NCCN1Cc1ccc(F)cc1Cl)NCc1ccon1 (stereo unspecified) | 9% | 4% | 5 | 1 | -9 | 27%
SMILES | DT40 TDP1 CPT | TDP1 inh | IL1B secr inh | CtBP-E1A blk | Six1-Eya2 inh | DT40 TDP1 no CPT
CS(=O)(=O)Nc1ccc(N2CCN(c3ccc(C(F)(F)F)cn3)CC2)nc1 | ? | 5% | -12 | -2 | 0 | ?
Cc1ccc(OCC(=O)NNC(=O)Nc2ccc(Cl)cc2)c(Br)c1 | -23% | . | -5 | 11 | -6 | -23%
COC(=O)c1c(N)n(-c2ccc(OC)c(OC)c2)c2nc3ccccc3nc12 | 5.8µM* | . | . | . | . | 9.2µM*
O=C(NC(c1ccccc1)c1ccc2ccccc2n1)C1CCN(CCOc2ccc(Cl)cc2)CC1 (stereo unspecified) | 23µM* | . | -100* | 6 | -29 | 16µM*
Cc1c(Cl)cccc1S(=O)(=O)N1CCC(C(=O)NNC(=O)C2CC2)CC1 | 3% | 1% | -10 | 6 | 8 | -7%
N#Cc1c(-c2ccco2)cc(-c2ccc(F)cc2)nc1N | ? | 2% | -2 | -6 | -24 | 18µM*
CCCc1cc(NCCN(C)C)n2c(nc3ccccc32)c1C#N | -9% | . | -10 | . | 0 | ?
C=CCc1ccc(O)c(-c2cc(CC=C)ccc2O)c1 | 15µM* | 8% | 14 | 3 | -8 | 21µM*
COC(=O)C1(C(F)(F)F)C2C=CC(C2)N1S(=O)(=O)c1ccc(C)cc1 (stereo unspecified) | 23µM* | . | 15 | 5 | 11 | 21µM*
Cc1ccc(N(CC(=O)O)S(C)(=O)=O)cc1 | 18% | 5% | 7 | -15 | 11 | -15%
CCC1=NN(C(=O)c2ccc(Br)cc2)C(O)(c2ccc(C)cc2)C1 (stereo unspecified) | 5.2µM* | 3% | -7 | -10 | -6 | 5.2µM*
COc1ccc(C(CNC(=O)Cc2cc(OC)c(OC)c(OC)c2)N2CCCC2)cc1 (stereo unspecified) | 4% | 6% | -5 | 6 | 0 | 1%
CS(=O)(=O)c1ccc2nc(NC(=O)Nc3ccc(Cl)c(Cl)c3)sc2c1 | ? | -2% | 0 | 5 | 0 | 9.2µM*
O=C(Nc1ccncc1)c1ccc(-c2ccccc2)cc1 | 3.3µM* | -3% | -15 | . | 5 | 2.9µM*
O=C(Nc1ccccc1)N1CCC(=S)Nc2ccccc21 | 7% | 0% | 22 | 5 | 4 | -2%
COc1ccccc1Nc1nnc(SCC(=O)N2CCCC2=O)s1 | -8% | -4% | 12 | 10 | -2 | -1%
C[C@@H](NCCCc1cccc(C(F)(F)F)c1)c1cccc2ccccc12 | 9.4µM* | . | . | . | . | 8.4µM*
Cc1cc(C(F)(F)F)n(-c2nc(C(=O)NN)cs2)n1 | -10% | 9% | -7 | 4 | 0 | -9%
COc1cccc(-c2ccc(NC(=O)C3CCCN(Cc4ccccn4)C3)cc2)c1 (stereo unspecified) | ? | . | 19 | -1 | -9 | ?
COc1cccc(CNC(=O)c2oc3ccc4c(c3c2C)C(=O)CC(C)(C)O4)c1OC | ? | -2% | . | . | . | 16µM*
Cc1nn(Cc2ccccc2Cl)c(C)c1NC(=O)c1ccn(C)n1 | 8.2µM* | 8% | 10 | -2 | 12 | 12µM*

Screens deposited in PubChem by National Center for Advancing Translational Sciences (NCATS).
